About 200 (20%) of roughly 1,000 compounds were called active. A selection follows. Potency and affinity values are given separately. Values without a mark were called inactive. No stated cut-off is given here; in the data, active means inhibition above about 55%; inactive means the rest.

The target of this experiment is Dual specificity protein phosphatase 3 (Homo sapiens) (UniProt P51452). The experiment in a line: VHR1 phosphatase inhibitors, biochemical (AID 1878). Conditions: recombinant VHR phosphatase, fluorogenic substrate; at 13.3 µM; stronger effect = higher value.
Chain of Dual specificity protein phosphatase 3 (Homo sapiens) (P51452 whole entry, looked up): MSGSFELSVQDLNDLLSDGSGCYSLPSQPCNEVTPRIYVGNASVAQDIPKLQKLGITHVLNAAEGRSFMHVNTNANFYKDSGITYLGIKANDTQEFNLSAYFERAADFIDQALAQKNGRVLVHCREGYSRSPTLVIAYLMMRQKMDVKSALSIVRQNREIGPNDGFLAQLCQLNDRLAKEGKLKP
`COCCN(CC1CCCN(C2Cc3ccccc3C2)C1)C(=O)CSC` (centres undefined): the inhibition – broadly, the change of the read-out against control, counted positive when it falls – was -11.6%. As for `COc1ccc(-c2nnc(Nc3nc4c(OC)cccc4s3)o2)cc1`, the figure is 95.5% (active).

Turning to `COc1ccccc1N1CCN(C2CCCN(C(=O)CCc3cnccn3)C2)CC1` (centres undefined), the inhibition was -1.8%.

With `CC(C)(C)OC(=O)NCC1CCN(S(=O)(=O)Cc2ccccc2)CC1`, the inhibition was -7.1%.

As for `O=C(N/N=C1/C(=O)c2cccc3cccc1c23)c1ccc(Cl)cc1`, the inhibition was 98.9% (active).

With `CN1C(C)(C)CC(NC(=O)c2ccco2)CC1(C)C`, the inhibition is -4.7%. As for `Cc1ccc2c(c1)N(CC(=O)NCCCN1CCCCC1)C(=O)CO2`, the figure is 2.3%; as for `Cc1[nH]c(=O)[nH]c(=O)c1S(=O)(=O)Nc1ccc(Br)cc1F`, 4.3%.

With `CC1CCCCN1CCCNC(=O)CN1C(=O)c2cccnc2Oc2ccc(Cl)cc21` (centres undefined), the inhibition was -4.5%. As to `CC1=C(C(=O)OC(C)C)C(c2ccccc2)NC(=O)N1C` (centres undefined), the inhibition is 6.5%.

Consider `CCOc1ccccc1OCCN1CCCC1`, for which the inhibition is -12.9%. The value for `Cc1cc(OCC(=O)Nc2ccc(N3CCN(C(=O)c4ccco4)CC3)cc2)cc(C)c1Cl` was 94.6% (active); that for `CC(=O)N1CCN(c2ccc(NCc3cccc4ccccc34)cc2)CC1` was 3.9%. As for `O=C(NCCN1CCCCC1)Nc1ccccc1F`, the figure is 18.4%; as for `CS(=O)(=O)/C(C#N)=C/c1cccn1S(=O)(=O)c1ccccc1`, -10.1%; as for `CCOC(=O)C1=C(N)Oc2ccc3ccccc3c2C1c1cccc(O)c1` (centres undefined), -5.7%. The value for `COc1cccc(CNCCc2ccc3c(c2)OCO3)c1OC` was 26.4%; that for `COCCNC(=O)Cn1nc(-c2ccc(C)cc2)c2ccccc2c1=O` was 2.6%; that for `CN(C)C1(CNCC(O)c2ccccc2)CCCCC1` (centres undefined) was 6.5%. With `N#C/C(=C\c1ccc(OCc2ccc(Cl)cc2)cc1)C(=O)Nc1cccc(C(=O)O)c1`, the inhibition was 84.9% (active). The value for `CC(C)CCN1CCC(n2nccc2NC(=O)C2CCOC2)CC1` (centres undefined) was -5.2%.

Take `CC(=O)Nc1nc(C)c(-c2nc3ccc([N+](=O)[O-])cc3[nH]2)s1`: the inhibition was 1%. `Cc1cc(-n2c(SCC(=O)NCCC3=CCCCC3)nc3n[nH]c(C)c3c2=N)ccc1Cl`: the inhibition was 15.1%. Regarding `CC1CCN(S(=O)(=O)c2ccc3c(c2)N(CC(=O)NCCCN2C(C)CCCC2C)C(=O)CO3)CC1` (centres undefined), the inhibition was -11.5%. Consider `N#Cc1c(N2CCCC(O)C2)nc(N)c2c(N)nc3c(c12)CC(=O)N3C12CC3CC(CC(C3)C1)C2` (centres undefined), for which the inhibition was -7.9%.

Take `COc1ccccc1CCNC(=O)CNC(=O)c1ccc2ccccc2c1`: the inhibition was -4.1%. As for `Cc1cc(C)cc(N2CC(O)=C(c3nc4ccccc4c(=O)[nH]3)C2=N)c1`, the figure is 60.5% (active). `CCCc1cc(SCC(=O)Nc2c(C)n(C)n(-c3ccccc3)c2=O)n2c(nc3ccccc32)c1C#N`: the inhibition was 98.7% (active). Turning to `COc1cc(/C=N/Nc2ccc([N+](=O)[O-])cn2)cc(OC)c1O`, the inhibition is -5.7%. The value for `COc1ccc(CN2CCNC(=O)C2CC(=O)NCC2CCOCC2)c(C)c1C` (centres undefined) was 15.1%; that for `O=C(CNC(=O)c1ccco1)Nc1ccc(Br)cc1` was 7%. Consider `COc1ccc(C2NN=C(c3ccc(C)cc3)S2)cc1` (centres undefined), for which the inhibition is -9.5%. For `O=c1c2cnn(-c3ccc(F)cc3)c2ncn1Cc1cccnc1`, the inhibition is -6.2%. The value for `COc1ccc(CCNC(=O)CCNC(=O)N2CC(=O)Nc3ccccc32)cc1OC` was -7.1%; that for `Nc1ccc2c(c1Cl)C(=O)c1ccc(N)c(Cl)c1C2=O` was 99.8% (active); that for `CCCCN(Cc1ccco1)C(=O)C1CCCN(c2ncnc3c2nc2n3CCCCC2)C1` (centres undefined) was -4.3%. The value for `COc1cc(C(C)=O)ccc1OCC(O)CN1CCN(c2ccc(F)cc2)CC1` (centres undefined) was -0.4%; that for `CC1Sc2ccc(S(=O)(=O)CCC(=O)N(C)Cc3ccco3)cc2NC1=O` (centres undefined) was -2.5%; that for `COc1ccccc1CN1CCCC(CN(CCN(C)C)C(=O)C2CCCC2)C1` (centres undefined) was -18.4%.

For the molecule `COc1ccc(C(=O)N2CCN(CCNC(=O)C(=O)Nc3ccc(Br)cc3)CC2)cc1`, the inhibition is 1.9%. The value for `COc1ccc(NC2CCCN(C(=O)CCN3CCOCC3)C2)cc1` (centres undefined) was 2.8%. Consider `CC(=O)c1ccc(NC(=O)c2ccc3nc(-c4ccco4)c(-c4ccco4)nc3c2)cc1`, for which the inhibition is 92.7% (active). The value for `Nc1ncc(Br)cc1S(=O)(=O)NCCC(=O)NCc1ccc(F)cc1` was 4.1%. Consider `CC(C(=O)NCCCc1ccccc1)n1cccc1C(=O)c1ccccc1` (centres undefined), for which the inhibition was 17.1%. In the case of `CCc1nnc(NC(=O)CCNC(=O)c2ccco2)s1`, the inhibition was -5.4%. Consider `O=C(NC1CCCCC1)c1cc(-c2ccccc2Cl)on1`, for which the inhibition was 3.4%.

As for `CC(=O)N1c2ccc(S(=O)(=O)N(C)CC(=O)Nc3cccc(C)c3)cc2CC1C` (centres undefined), the inhibition is -2.3%. As for `CC1=C(C(=O)OCC2CCCCC2)C(c2ccc(F)cc2)NC(=O)N1` (centres undefined), the figure is -8.4%; as for `CCOc1ccc(C(=O)NC2CCN(CC(=O)NCc3ccccc3)CC2)cc1`, -7.3%.

On to `O=C(NC1CC2CCC(C1)N2Cc1ccccc1)c1ccccc1Br` (centres undefined), for which the inhibition is -2.7%.

Consider `C=CCNC(=O)c1ccc(CN2CCC(Cc3ccccc3)CC2)cc1`, for which the inhibition was -11.1%. Regarding `O=C1CCCN1CCCNC(=S)Nc1ccc(F)cc1`, the inhibition was 48.6%. As for `C[C@@H]1NC(=O)N(c2ccc(F)cc2)C1=O`, the figure is -6.6%.

Regarding `O=C(COc1ccccc1)Nc1ccncc1Cl`, the inhibition was 8.7%. As for `Cc1ccc(NC(=O)COC(=O)c2nn(C)cc2Cl)cc1`, the figure is -0.7%. `CN(C)c1ccc(NS(=O)(=O)c2cc3c4c(c2)CC(=O)N4CCC3)cc1`: the inhibition is -8%.

In the case of `C/C(=N\NC(=O)c1nnn(-c2nonc2N)c1C)c1ccc(OCc2ccccc2)cc1`, the inhibition is 8.6%.

As for `Cc1ccccc1NC(=O)CN1C(=O)N/C(=C\c2ccccc2OCc2ccc(C(=O)O)cc2)C1=O`, the inhibition was 84.1% (active). For `Cc1cc(C)cc(NCc2cc(=O)oc3cc(C)c(O)cc23)c1`, the inhibition was 8.5%.

Values taken from PubChem BioAssay AID1878 (Sanford-Burnham Center for Chemical Genomics, 2009).
